The record followed here is PubChem BioAssay (Tox21).

A short description of assay [1]: qHTS assay to identify small molecule antagonists of the androgen receptor (AR) signaling pathway using the MDA cell line in the presence of 0.5 nM R1881 - cell viability counter screen (AID 1259242). Further: nearly all actives have a fitted effect of over 45% in size. Further: potency means the concentration at half of the fitted maximal effect. A digest of the protocol: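 Live-cell protease fluorescence, CellTiter-Fluor, 30 min at 37C. Cells: MDA-kb2, 3,000/well, preincubated 5 hr. Compounds plus 0.5 nM R1881 final, 16 hr, 37C, 0% CO2.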
In general terms: In qHTS, concentration-response curves come from the screen itself.

Assay [2] deals with Androgen receptor (Homo sapiens) (UniProt P10275). Briefly: qHTS assay to identify small molecule antagonists of the androgen receptor (AR) signaling pathway using the MDA cell line in the presence of 0.5 nM R1881 (AID 1259243). Further: nearly all actives have a fitted effect of over 50% in size. Further: potency means the concentration at half of the fitted maximal effect. Summed up: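 MDA-kb2, MMTV-luc (AR/GR elements); 3,000 cells/well; cpd + 0.5 nM R1881 final; 16 hr 37C, 0% CO2; ONE-Glo 30 min RT; luminescence.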
Chain of Androgen receptor (Homo sapiens) (P10275 whole entry, looked up): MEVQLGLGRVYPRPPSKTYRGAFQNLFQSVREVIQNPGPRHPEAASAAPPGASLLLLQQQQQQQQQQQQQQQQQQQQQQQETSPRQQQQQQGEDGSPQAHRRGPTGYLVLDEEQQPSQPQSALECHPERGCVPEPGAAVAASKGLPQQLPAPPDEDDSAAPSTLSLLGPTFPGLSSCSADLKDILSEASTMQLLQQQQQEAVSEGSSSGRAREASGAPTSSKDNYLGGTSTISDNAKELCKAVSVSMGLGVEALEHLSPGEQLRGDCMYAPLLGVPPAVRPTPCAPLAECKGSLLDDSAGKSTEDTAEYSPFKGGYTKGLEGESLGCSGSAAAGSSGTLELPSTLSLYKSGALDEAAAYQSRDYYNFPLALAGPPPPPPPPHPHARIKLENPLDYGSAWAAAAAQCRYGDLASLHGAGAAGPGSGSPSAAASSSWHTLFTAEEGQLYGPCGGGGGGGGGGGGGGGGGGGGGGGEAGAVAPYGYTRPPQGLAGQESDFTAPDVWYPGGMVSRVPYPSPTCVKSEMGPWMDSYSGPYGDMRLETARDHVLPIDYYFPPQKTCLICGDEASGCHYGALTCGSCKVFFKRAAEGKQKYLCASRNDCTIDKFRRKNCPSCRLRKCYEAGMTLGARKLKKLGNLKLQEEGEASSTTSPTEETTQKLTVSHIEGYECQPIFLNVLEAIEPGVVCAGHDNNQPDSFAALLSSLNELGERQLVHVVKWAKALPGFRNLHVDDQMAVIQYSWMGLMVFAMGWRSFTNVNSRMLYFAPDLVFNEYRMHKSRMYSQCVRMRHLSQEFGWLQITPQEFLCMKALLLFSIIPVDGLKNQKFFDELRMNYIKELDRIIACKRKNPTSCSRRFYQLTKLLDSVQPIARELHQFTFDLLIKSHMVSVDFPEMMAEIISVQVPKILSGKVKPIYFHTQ
Assay [3] concerns the target Estrogen receptor (Homo sapiens) (UniProt P03372). Briefly: qHTS assay to identify small molecule antagonists of the estrogen receptor alpha (ER-alpha) signaling pathway using the BG1 cell line in the presence of 0.1 nM 17-beta-estradiol (AID 1259244). Further: nearly all actives have a fitted effect of over 50% in size. Further: potency means the concentration at half of the fitted maximal effect. A digest of the protocol: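 Luminescence after ONE-Glo (30 min, room temperature) measured ERE-luciferase activity in VM7Luc4E2 cells treated 22 h with compound and 0.1 nM final 17beta-estradiol as stimulator.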

Assay [4] is described as follows: qHTS assay to identify small molecule HDAC inhibitors (AID 1259364).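 Further: wild-type HCT-116 cells with endogenous class I/II HDAC activity; top concentration of the series differs between compounds; nearly all actives have a fitted effect of over 45% in size.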 Summed up:
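HCT-116 (wild type), 1,500 cells/well, overnight; compound 2 hr 37C 5% CO2; HDAC-Glo I/II reagent 30 min RT; luminescence readout.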

Assay [5] in a line: qHTS assay to identify small molecule HDAC inhibitors - cell viability counter screen (AID 1259365). Further: series mostly up to about 92 µM; nearly all actives have a fitted effect of over 50% in size. Summed up: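 HCT-116 wild-type, overnight attachment; 2hr drug exposure, 37C; CellTiter-Glo luminescent ATP readout after 30min RT.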
A short description of assay [6]: qHTS assay to identify small molecule agonists of the sonic hedgehog signaling (Shh) pathway - cell viability counter screen (AID 1259366). Further: nearly all actives have a fitted effect of over 50% in size. Further: potency means the concentration at half of the fitted maximal effect. A digest of the protocol:
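Compounds in DMSO were pin-transferred onto 3T3 Gli1-Luc cells that had settled 4hr; plates then stood 24hr at 37C and 5% CO2. One hour before the end, CellTiter-Fluor was added and fluorescence recorded.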

Assay [7] can be described thus: qHTS assay to identify small molecule antagonists of the sonic hedgehog signaling (Shh) pathway - cell viability counter screen (AID 1259367). Further: nearly all actives have a fitted effect of over 55% in size. A digest of the protocol:
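Viability was read by CellTiter-Fluor fluorescence in the same wells, reagent added 23 hr into compound treatment and incubated 1 hr at 37C. The 3T3 Gli1-Luc reporter cells (2,000/well) received conditioned medium after compound and ran 24 hr.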

Assay [8] can be described thus: qHTS assay to identify small molecule agonists of the sonic hedgehog signaling (Shh) pathway (AID 1259368; calls by dose curve;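 further: NIH/3T3-derived 3T3Gli1-Luc cells carrying a stable Gli1-driven firefly luciferase reporter; series mostly up to about 92 µM; nearly all actives have a fitted effect of over 15% in size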). Summed up:
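Read-out: firefly luciferase luminescence from a Gli1 response element reporter stably integrated in NIH/3T3-derived 3T3Gli1-Luc cells, measured 30 min at room temperature after reagent addition. Compound exposure lasted 24 hr at 37 C, 5% CO2.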

The nature of assay [9]: qHTS assay to identify small molecule antagonists of the sonic hedgehog signaling (Shh) pathway (AID 1259369; calls by dose curve; further: nearly all actives have a fitted effect of over 45% in size; further: potency means the concentration at half of the fitted maximal effect). A digest of the protocol:
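Luminescence readout: firefly Luc under Gli1 response element in 3T3Gli1-Luc cells (NIH/3T3 clone). Antagonist mode, stimulation by conditioned medium; compound exposure 24hr at 37 C, 5% CO2.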

Assay [10] concerns the target Estrogen receptor beta (Homo sapiens) (UniProt Q92731). As to the kind of experiment: qHTS assay to identify small molecule agonists of the estrogen receptor beta (ER-beta) signaling pathway (AID 1259377; active means well fitted activation curve with a large enough effect in the signal ratio in the repeat runs, not every such curve was filed as active; the % refers to the signal ratio). Summed up: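 qHTS in ER-beta-UAS-bla HEK293T cells: 6 hr settling, then 16 hr compound at 37C, then LiveBLAzer substrate 2 h at RT before fluorescence reading.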

Assay [11] has the same target. As to the kind of experiment: qHTS assay to identify small molecule antagonists of the estrogen receptor beta (ER-beta) signaling pathway (AID 1259378; active means well fitted inhibition curve with a large enough effect in the signal ratio in the repeat runs, not every such curve was filed as active; the % refers to the signal ratio). Summed up:
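Antagonist mode: compounds added to beta-lactamase reporter HEK293T ER-beta-UAS cells stimulated with E2 (1nM final), 16 hr at 37C. LiveBLAzer B/G FRET substrate, 2 hours room temperature, fluorescence read-out.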

The nature of assay [12]: qHTS assay to identify small molecule agonists of the androgen receptor (AR) signaling pathway in the presence of an antagonist - cell viability counter screen (AID 1259379). Further: nearly all actives have a fitted effect of over 25% in size. Further: potency means the concentration at half of the fitted maximal effect. Summed up:
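Viability counter screen: CellTiter-Fluor fluorescence, measured in the same wells as the luciferase read-out. MDA-kb2 cells, 3,000/well, with nilutamide at 3.0uM final and compounds at 15 concentrations, 16 hr at 37C, 0% CO2.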

A short description of assay [13]: qHTS assay to identify small molecule agonists of the estrogen receptor beta (ER-beta) signaling pathway - cell viability counter screen (AID 1259380). Further: nearly all actives have a fitted effect of over 30% in size. Further: potency means the concentration at half of the fitted maximal effect. A digest of the protocol: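 Luminescence read-out (CellTiter-Glo, 30 min, room temp) taken in the same wells as the beta-lactamase reporter assay; ER-beta-UAS-bla HEK293T cells exposed to DMSO-dissolved compounds for 16 hr at 37C in 2% charcoal-stripped FBS medium.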

Assay [14] addresses Androgen receptor (Homo sapiens) (UniProt P10275). Briefly: qHTS assay to identify small molecule agonists of the androgen receptor (AR) signaling pathway in the presence of an antagonist (AID 1259381; calls by dose curve; further: nearly all actives have a fitted effect of over 15% in size). A digest of the protocol: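 Luciferase read-out (ONE-Glo, 30min room temperature) in MDA-kb2 MMTV-reporter cells; agonist mode run in presence of AR antagonist nilutamide, 3.0uM final. Compounds tested as 15-point series, 16hr exposure at 37C, 0% CO2.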

The nature of assay [15]: qHTS assay to identify small molecule antagonists of the estrogen receptor beta (ER-beta) signaling pathway - cell viability counter screen (AID 1259382). Further: nearly all actives have a fitted effect of over 55% in size. Further: potency means the concentration at half of the fitted maximal effect. Summed up: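 Luminescent ATP read-out (CellTiter-Glo, 30 min, RT) taken in the same wells as the bla reporter assay. HEK293T ER-beta-UAS-bla cells in 2% charcoal-stripped FBS were exposed to compounds with 1nM E2 for 16 hr at 37C.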

Assay [16] concerns the target Estrogen receptor (Homo sapiens) (UniProt P03372). Briefly: qHTS assay to identify small molecule agonists of the estrogen receptor alpha (ER-alpha) signaling pathway in the presence of an antagonist (AID 1259383; calls by dose curve; further: top concentration of the series differs between compounds; nearly all actives have a fitted effect of over 15% in size). A digest of the protocol:
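Luciferase luminescence (ONE-Glo, 30min at room temperature) measured in VM7Luc4E2 cells after 22hr compound exposure at 15 concentrations, with 10.0nM ICI-182,780 final present; cells express endogenous ER-alpha and carry four EREs upstream of luciferase.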

Assay [17] can be described thus: qHTS assay to identify small molecule agonists or antagonists of the thyroid stimulating hormone receptor (TSHR) signaling pathway - wild type cell line counter screen (AID 1259384; calls by dose curve). A digest of the protocol: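 Counter screen in untransfected Hek293: compounds (15-point titration, triplicate) plus phosphodiesterase inhibitor Ro20-1724 added after 18 h plating; 30 min RT. Intracellular cAMP via competitive d2/cryptate immunoassay, 1 h incubation.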

The target of assay [18] is Thyrotropin receptor (Homo sapiens) (UniProt P16473). As to the kind of experiment: qHTS assay to identify small molecule antagonists of the thyroid stimulating hormone receptor (TSHR) signaling pathway (AID 1259385; calls by dose curve; further: nearly all actives have a fitted effect of over 20% in size). Summed up:
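Antagonist mode: compound-treated TSHR-expressing HEK293 cells were stimulated with 1.5 ng/mL TSH (final) in presence of Ro20-1724 for 30 min at RT. HTRF cAMP detection after 1 h; each compound tested at 15 concentrations, triplicate.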

Assay [19] can be described thus: qHTS assay to identify small molecule agonists of the estrogen receptor alpha (ER-alpha) signaling pathway in the presence of an antagonist - cell viability counter screen (AID 1259386). Further: nearly all actives have a fitted effect of over 30% in size. Further: potency means the concentration at half of the fitted maximal effect. A digest of the protocol: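 Read-out: CellTiter-Fluor fluorescence after 1hr reagent incubation, measured in the same wells as the luciferase readout. VM7Luc4E2 cells were exposed to 15 compound concentrations with 10.0nM ICI-182,780 for 22hr at 37C.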

Assay [20] in a line: qHTS assay to identify small molecule phospholipidosis (PLD) inducers (AID 1259344; active means well fitted curve in the direction sought with a large enough effect; an effect the other way counts as inactive or inconclusive). A digest of the protocol: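 Phospholipid accumulation was scored by imaging: fixed, Hoechst-counterstained HepG2 cells stained with LipidTOX Red after 24 h compound exposure at 37 C. Read-outs were pit count and pit intensity per well or per cell, with amiodarone and DMSO controls.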

“And” between values parts separate entries of the source, which are not always exact repeats. Equal values may be shown once. A number with no mark means an inactive call. Results filed as inconclusive are left out. The source made the active and inactive calls. Unless noted, the call rests on the fitted dose curve; in most records, active means well fitted curve in the direction sought with a large enough effect in the repeat runs; inconclusive means weak or mixed curves; inactive means no such curve, though single readings can be large; an effect the other way counts as inactive or inconclusive.

Chain of Thyrotropin receptor (Homo sapiens) (P16473 whole entry, looked up): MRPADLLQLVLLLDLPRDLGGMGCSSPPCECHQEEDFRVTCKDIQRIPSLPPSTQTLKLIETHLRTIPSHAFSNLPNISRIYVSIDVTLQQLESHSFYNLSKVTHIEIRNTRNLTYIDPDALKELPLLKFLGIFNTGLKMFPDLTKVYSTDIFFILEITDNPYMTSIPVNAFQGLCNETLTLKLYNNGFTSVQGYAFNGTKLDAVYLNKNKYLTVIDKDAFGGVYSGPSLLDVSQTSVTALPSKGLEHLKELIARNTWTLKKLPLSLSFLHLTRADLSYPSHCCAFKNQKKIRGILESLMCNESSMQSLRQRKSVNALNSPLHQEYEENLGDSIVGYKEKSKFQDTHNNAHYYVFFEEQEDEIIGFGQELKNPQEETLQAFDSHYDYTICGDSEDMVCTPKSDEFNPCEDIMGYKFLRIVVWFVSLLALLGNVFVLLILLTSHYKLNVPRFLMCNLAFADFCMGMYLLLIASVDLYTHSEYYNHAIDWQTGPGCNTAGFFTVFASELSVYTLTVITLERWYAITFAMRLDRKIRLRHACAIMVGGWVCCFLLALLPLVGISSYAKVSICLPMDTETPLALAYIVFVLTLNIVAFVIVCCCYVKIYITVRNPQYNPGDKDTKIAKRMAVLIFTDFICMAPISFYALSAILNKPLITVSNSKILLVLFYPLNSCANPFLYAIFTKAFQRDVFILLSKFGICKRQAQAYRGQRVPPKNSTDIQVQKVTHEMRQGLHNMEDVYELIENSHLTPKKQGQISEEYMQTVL
Chain of Estrogen receptor beta (Homo sapiens) (Q92731 whole entry, looked up): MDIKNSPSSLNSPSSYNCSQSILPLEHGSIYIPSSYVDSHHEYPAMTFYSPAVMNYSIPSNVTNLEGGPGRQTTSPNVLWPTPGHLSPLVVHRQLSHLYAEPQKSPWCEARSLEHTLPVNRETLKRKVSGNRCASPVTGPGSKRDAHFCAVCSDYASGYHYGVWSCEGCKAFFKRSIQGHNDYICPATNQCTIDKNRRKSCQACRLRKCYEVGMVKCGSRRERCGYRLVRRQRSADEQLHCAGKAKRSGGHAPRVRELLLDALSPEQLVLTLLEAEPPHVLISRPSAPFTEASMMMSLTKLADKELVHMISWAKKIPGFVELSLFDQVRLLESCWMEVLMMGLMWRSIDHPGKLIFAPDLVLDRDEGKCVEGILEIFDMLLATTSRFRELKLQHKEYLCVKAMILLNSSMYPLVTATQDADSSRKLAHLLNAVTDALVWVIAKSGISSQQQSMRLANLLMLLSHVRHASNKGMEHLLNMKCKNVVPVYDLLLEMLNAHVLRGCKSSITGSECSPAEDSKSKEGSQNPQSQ
Chain of Estrogen receptor (Homo sapiens) (P03372 whole entry, looked up): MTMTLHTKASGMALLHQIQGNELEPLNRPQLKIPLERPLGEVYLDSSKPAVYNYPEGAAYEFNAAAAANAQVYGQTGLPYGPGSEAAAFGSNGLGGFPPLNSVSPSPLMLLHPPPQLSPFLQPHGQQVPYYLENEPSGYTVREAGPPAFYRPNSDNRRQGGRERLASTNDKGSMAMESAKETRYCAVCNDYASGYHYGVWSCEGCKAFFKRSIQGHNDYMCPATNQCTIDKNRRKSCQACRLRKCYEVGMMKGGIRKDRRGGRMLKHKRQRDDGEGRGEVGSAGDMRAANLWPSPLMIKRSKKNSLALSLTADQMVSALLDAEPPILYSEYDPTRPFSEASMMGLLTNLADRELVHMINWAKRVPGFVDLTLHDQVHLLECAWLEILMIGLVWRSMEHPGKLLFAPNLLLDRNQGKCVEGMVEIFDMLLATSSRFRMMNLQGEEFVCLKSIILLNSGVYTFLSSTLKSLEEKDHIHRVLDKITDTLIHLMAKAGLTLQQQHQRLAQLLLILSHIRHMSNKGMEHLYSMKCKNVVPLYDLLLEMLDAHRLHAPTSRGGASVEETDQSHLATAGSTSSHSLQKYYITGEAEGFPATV

In the case of `O=CC1CC1`, the Potency result in [1], in assay [2], in [3], in assay [4], in [5] and in [6] was “inactive” throughout. Also, the Potency result in [7], in [8], in assay [9], in assay [10], in assay [11] and in [12] was “inactive” each time. Also, the Potency entry in assay [13], in [14], in assay [15], in assay [16], in assay [18] and in [19] was “inactive” in each case. Moreover, in assay [17], the compound was classed as inactive.

Consider `CCOC(OCC)C(=O)c1ccccc1`, for which the Potency entry in [1], in [2], in assay [3], in assay [4], in [5] and in [6] was “inactive” in each case. Besides, the Potency entry in assay [7], in assay [8], in [9], in [10], in assay [11] and in assay [12] was “inactive” in each case. Besides, the Potency entry in assay [13], in assay [14], in assay [15] and in assay [19] was “inactive” each time.

With `CC1=C(/C=C/C(C)=C/C=C/C(C)=C/C(=O)Nc2ccc(O)cc2)C(C)(C)CCC1`, the Potency in assay [1] was 23.7 µM (active); in assay [2], 55.9 µM (active) and 18.8 µM (active); in assay [3] it was 28 µM (active) and 13.3 µM (active); in [6] it was 31.4 µM (active) and 21.1 µM (active); in [9] it was 14 µM (active) and 11.9 µM (active); in assay [12] it was 49.8 µM (active) and 23.7 µM (active). In addition, the Potency is 62.7 µM (active) and 26.6 µM (active) in assay [13]; 70.3 µM (active) in assay [15]; 31.4 µM (active) and 13.3 µM (active) in [19]. The Potency result in [20], in assay [4], in [5], in assay [8], in [16] and in assay [18] was “inactive” throughout. Further, the outcome in [17] was inactive.

For the compound `C#CC(O)CCC` (stereo not drawn), the Potency result in [1], in [2], in [3], in assay [4], in assay [5] and in assay [6] was “inactive” each time. Also, the Potency result in [7], in assay [8], in assay [9], in [10], in assay [11] and in assay [12] was “inactive” in each case. The Potency result in assay [13], in assay [15], in [16], in [18] and in assay [19] was “inactive” each time. In assay [17], the call was inactive.

Take `CC(=O)C=O`: the Potency entry in [1], in assay [2], in [3], in [4], in assay [5] and in assay [6] was “inactive” in each case. For the same compound, the Potency result in assay [7], in assay [8], in assay [9], in assay [11], in assay [12] and in assay [13] was “inactive” throughout. Further, the Potency result in assay [14], in assay [16] and in [19] was “inactive” throughout.

For the compound `C[Si](C)(C)Cl`, the Potency result in assay [1], in [2], in assay [3], in assay [4], in assay [5] and in [6] was “inactive” in each case. The Potency result in assay [7], in assay [8], in assay [9], in assay [10], in [11] and in assay [12] was “inactive” each time. Also, the Potency entry in [13], in [14], in assay [15], in assay [16], in assay [18] and in assay [19] was “inactive” in each case. Moreover, the compound was called inactive in assay [17].

As to `Clc1ccc(C(Cn2ccnc2)OCc2c(Cl)cccc2Cl)c(Cl)c1` (stereo not drawn), the Potency result in assay [1], in assay [3], in [20], in assay [4], in assay [5] and in [7] was “inactive” in each case. The Potency entry in assay [8], in [12], in assay [14], in assay [18] and in assay [19] was “inactive” in each case. The Potency in assay [2] is 8.41 µM (active); in assay [13] it was 29.8 µM (active); in assay [15], 23.7 µM (active). In addition, the result in [17] was inactive.
